In the library only some 19% were active in any assay of this set; here they are far more common.
HT1080 IDH1KD tx – kills HT-1080 cells with IDH1 knockdown. HT-1080 IDH1 knockdown viability, ATP luminescence, 48 h. Potency, µM (doses to about 46.1 µM), inactives show at the top dose activity, negative = toxicity, hits mostly cytotoxic. 2% of 360,000 active;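 further: potency means the concentration at half of the fitted maximal effect; 0% = DMSO wells and -100% = cell-free medium wells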
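Assay cells: HT-1080 with IDH1 knockdown, 750 per well, RPMI/5% FBS. Exposure: 48 h at 37 °C following 2 h pre-incubation. Read: CellTiter-Glo luminescence; fitted concentration-response, curve class assigned.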
HT1080-NT tox – kills 2HG-producing HT-1080-NT fibrosarcoma cells; HT-1080-NT fibrosarcoma viability, CellTiter-Glo ATP luminescence, 48 h; Potency, µM (doses to about 46.1 µM), for inactives: at the highest dose activity, negative = less viability, actives largely listed as cytotoxic; 1.6% of 360,000 active;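 further: NT is the 2HG producing partner of a matched IDH1 knockdown line; potency means the concentration at half of the fitted maximal effect; 0% = DMSO-treated cells and -100% = media-only wells without cells; nearly all actives have a fitted effect of over 55% in size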
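Read-out is CellTiter-Glo luminescence after 10 minutes at room temperature, following 48 hours' compound treatment of HT-1080-NT cells (750 cells/well, RPMI, 5% FBS, 37 degrees C).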
IL-1B inflam inh – inflammasome signaling inhibition, IL-1 beta readout; THP-1 LPS/ATP IL-1B secretion, AlphaLISA, 16 h; active compounds read low; activity change, % at 57.5 µM; 4.7% of 360,000 active; in the data active means activity change below about -50%; inconclusive means mostly about -30% to -49%
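THP-1 cells pretreated 1 hr with compounds (up to 57.5 uM final), then stimulated with LPS (250 ng/mL final) plus ATP (1.25 mM final); secreted IL-1B measured by AlphaLISA after 16 hr, decreased signal indicating inhibition.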
DT40 TDP1 no CPT – qHTS for Inhibitors of human tyrosyl-DNA phosphodiesterase 1 (TDP1): qHTS in cells in absence of CPT; Potency, µM (doses to about 46.2 µM), for the others: top-dose activity change, negative = growth inhibition, most hits filed as inhibitors; 15% of 420,000 active; DT40 Tdp1-/- hTDP1 cells, no CPT, ATP luminescence, 48 h; further: potency means the concentration at half of the fitted maximal effect; nearly all actives have a fitted effect of over 55% in size
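Compound effects on proliferation are scored in DT40 Tdp1-/-;hTDP1 cells in the absence of CPT. ATP levels (CellTiter-Glo luminescence) are recorded after a ≥48 hr, 37 °C incubation.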
DT40 TDP1 CPT – growth inhibition of DT40 Tdp1-/-;hTDP1 cells with camptothecin (screen for TDP1 inhibitors); Potency, µM (series often up to 46.2 µM), without a hit: top-dose activity change, negative = growth inhibition, most hits filed as inhibitors; 12% of 420,000 active; AID 686979; chicken DT40 Tdp1-/-;hTDP1 cells + 20 nM CPT, ATP luminescence, 48 h; further: potency means the concentration at half of the fitted maximal effect; nearly all actives have a fitted effect of over 55% in size
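Cell growth measured by CellTiter-Glo luminescence after a minimum 48 h, 37 C compound exposure with 20 nM CPT in Tdp1-knockout DT40 cells stably expressing hTDP1, seeded 400/well; qHTS titration format.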
* hit, by the source's call; i = inactive; ? = inconclusive; / = no result shown; [ ] = another dose, or the depositor's remark. Unless noted, the call rests on the fitted dose curve; in most records, active means well fitted curve in the direction sought with a large enough effect; inconclusive means small, poorly fitted or top-dose-only effect, or another doubt; inactive means no such curve, though single readings can be large; an effect the other way counts as inactive or inconclusive. Unless noted, on the % scale 0 is the no-effect control and ±100 the full control effect.

SMILES	HT1080 IDH1KD tx	HT1080-NT tox	IL-1B inflam inh	DT40 TDP1 no CPT	DT40 TDP1 CPT
COc1ccc(NC(=O)C2CCCN2S(=O)(=O)c2ccc3c(c2)CCC(=O)N3)cc1Cl (configuration not stated)	10.2%	5.9%	37.6	-23.4%	-18.9%
C/C(CC(=O)Nc1cc(Cl)ccc1C)=N\NC(N)=O	6.9%	16.5%	4.1	0.5%	-20.1%
O=c1[nH]c(/C=C2\C=Nc3ccccc32)c(O)n1Cc1ccccc1F	?	-21.6%	-96.9*	?	?
N#C/C(=N/Nc1ccc([N+](=O)[O-])cc1)C(=N)N1CCCCC1	-12.8%	-3.0%	-20.2	-0.9%	-17.7%
Cc1ccc(OCCOc2cccc(Br)c2)c([N+](=O)[O-])n1	-11.8%	-4.6%	-71.2*	-21.5%	-0.4%
COc1ccc(-c2nnc(SCC(=O)Nc3nc4ccccc4s3)n2C)cc1	5.7%	10.8%	-2.5	-14.0%	0.9%
O=C(Cc1cccs1)Nc1ccc(F)cc1	2.4%	12.4%	-2.4	-18.8%	-4.3%
CN(C)c1ccc(-c2nccc(NCc3cccs3)n2)cc1	/	/	/	23.1µM*	20.6µM*
Cc1c(NC(=O)COC(=O)CCc2c[nH]c3ccccc23)c(=O)n(-c2ccccc2)n1C	3.5%	22.0%	6.4	-3.2%	11.7%
COc1ccc2c(c1)c(CC(=O)OC(C)C(=O)N(C)C)c(C)n2C(=O)c1ccc(Cl)cc1 (configuration not stated)	-1.9%	-4.2%	8.3	14.6µM*	20.6µM*
CCC(C)(C)N1CC(=O)N(Cc2ccccc2)C(c2ccc(OC)cc2)C1=O (configuration not stated)	2.2%	0.6%	-7.9	18.4µM*	9.2µM*
Oc1ccc(C[C@H]2CNC(=S)N2C[C@H]2CCCN2C[C@H](Cc2ccccc2)N2C[C@H](Cc3ccc(O)cc3)N(CC3CCCCCC3)C2=S)cc1	18.4µM*	29.1µM*	0.0	16.4µM*	14.6µM*
COc1cccc(CN2CCCN(CC(=O)Nc3ccc4c(c3)OCCO4)S2(=O)=O)c1	/	/	/	-27.2%	-20.2%
Cc1ccc(-c2nn(CC(=O)NCC3CCCO3)c(=O)c3ccccc23)cc1 (configuration not stated)	-3.0%	6.4%	-11.8	-13.3%	-6.3%
CN(C)Cc1c(C(=O)N/N=C/c2cccc(OCc3c(F)cccc3Cl)c2)nnn1-c1nonc1N	-0.6%	-0.9%	0.0	7.31µM*	9.2µM*
CSc1ccc(OC2(C)CCN(Cc3ccc(C(C)C)cc3)C2)cc1 (configuration not stated)	-19.3%	-27.1%	27.5	18.4µM*	?
C=CSc1sc(Cl)c(N2CCOCC2)c1[N+](=O)[O-]	?	?	-105.4*	?	0.2%
COc1ccc(S(=O)(=O)c2ccc(OC)cc2)cc1	-4.1%	-0.1%	-11.4	-27.9%	?
COc1ccccc1NC(=O)C(=O)NCC(c1ccco1)N1CCc2ccccc21 (configuration not stated)	-2.4%	-2.4%	-7.7	?	?
COc1cc(C(=O)NCC(c2ccco2)N2CCc3ccccc32)cc(OC)c1OC (configuration not stated)	-5.3%	-18.0%	-0.5	9.2µM*	?
CCc1ccc(NC(=O)CSC2=Nc3ccccc3C3=NC(CCC(=O)NCc4ccccc4OC)C(=O)N23)cc1 (configuration not stated)	/	/	/	-5.8%	-1.3%
Cc1cccc(NS(=O)(=O)c2ccc(C)c(C(=O)NCC(c3cccs3)N(C)C)c2)c1 (configuration not stated)	-12.0%	-2.8%	-8.5	?	18.4µM*
CCC1CN(CCC(=O)NC2CCOC(C)(C)C2)Cc2cc(OC)ccc2O1 (configuration not stated)	/	/	/	-5.4%	3.6%[9.04 µM]
CCN(CC)C(=O)CSc1nc(-c2ccc(C)cc2)nc2c1Cc1c(CO)cnc(C)c1O2	/	/	/	8.2µM*	9.2µM*
CC1CN(S(=O)(=O)c2cccc(C(=O)Nc3cc(Cl)ccc3N3CCOCC3)c2)CC(C)O1 (configuration not stated)	-19.2%	-25.6%	-22.0	14.6µM*	?
SMILES	HT1080 IDH1KD tx	HT1080-NT tox	IL-1B inflam inh	DT40 TDP1 no CPT	DT40 TDP1 CPT
Cc1ccc(S(=O)(=O)N(C)C)cc1NC(=S)N1CCCCC1CO (configuration not stated)	4.5%	0.7%	43.3	8.1%	?
N/C(CCS(=O)(=O)c1ccc(Cl)cc1)=N\OC(=O)c1ccc(Cl)cc1	-7.0%	-14.0%	?	20.6µM*	?
Cc1nn(CCc2nc(-c3ccco3)cs2)c2[nH]c(=O)cc(C(F)(F)F)c12	-19.1%	-9.3%	12.6	?	?
Cc1cccc(NC(=O)CN2CCC(C(=O)c3ccc4c(c3)OCCO4)CC2)c1	-6.9%	-4.9%	?	16.4µM*	?
Cc1cc2c(cc(C(=O)OC(C(=O)NCc3ccco3)C(C)C)n2C)o1 (configuration not stated)	-14.5%	-24.2%	0.0	18.4µM*	25.9µM*
S=C1SCN(Cc2cccs2)CN1Cc1cccs1	-8.6%	-6.1%	0.0	23.1µM*	?
CCc1ccccc1Nc1nn2c(=O)c3ccc(C(=O)Nc4ccc(OC)cc4)cc3nc2s1	/	/	/	13µM*	20.6µM*
Cc1ccccc1C(=O)NC(=S)N(CCO)Cc1ccccc1	12.4%	7.8%	-9.3	-25.1%	2.9%
O=C(NCc1ccco1)C(c1cccs1)N(C(=O)C1COc2ccccc2O1)c1cccc(O)c1 (configuration not stated)	-19.2%	-18.4%	-7.3	13µM*	23.1µM*
